RGS4 inhibitor – Inhibitors of Regulator of G Protein Signaling (RGS) 4: qHTS; 0.039% of 390,000 active; Transcreener GDP fluorescence polarization, RGS4-accelerated GTP hydrolysis; Potency, µM (titrated, usually from 114 µM), without a hit: at the top dose activity change, negative = inhibition, usual class: inhibitors; Regulator of G-protein signaling 4 (Homo sapiens), P49798; AID 504845, 2011; further: on the % scale 0 is the no-effect control and ±100 the full control effect; nearly all actives have a fitted effect of over 75% in size
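MLSMR compounds (23 nl, pin-transferred) preincubated 10 min at room temperature with a 500nM (2x) first reagent, then RGS4 at 900nM (2x) plus Transcreener GDP mix added; fluorescence polarization (620/688 nm) read before and after 90 min at 30 °C.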
GLP1R inv ag – qHTS of GLP-1 Receptor Inverse Agonists (Inhibition Mode); 1.6% of 410,000 active; HEK293 GLP-1R CRE-luciferase, luminescence, 24 h; GLP-1R form is constitutively active; Potency, µM (top dose mostly 38.3 µM), inactives show at the highest dose activity change, negative = inhibition, most hits filed as inhibitors; further: on the % scale 0 is the no-effect control and ±100 the full control effect; nearly all actives have a fitted effect of over 55% in size
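GLP-1R inverse agonism mode: basal reporter luminescence in engineered HEK293 cells measured after one day of compound exposure at 37 deg C, with a 12 min room-temperature detection step.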
PTHR1 ag – qHTS for PTHR1 Agonists: Primary Screen. Parathyroid hormone/parathyroid hormone-related peptide receptor (Homo sapiens), Q03431. HEK293 GP2 PTHR1 cells, GloSensor cAMP luminescence, 1 h. Potency, µM (top dose mostly 115 µM), for the others: at the top dose activation, usual class: activators. 0.075% of 410,000 active; further: nearly all actives have a fitted effect of over 55% in size
Target sequence (Q03431 whole entry, looked up): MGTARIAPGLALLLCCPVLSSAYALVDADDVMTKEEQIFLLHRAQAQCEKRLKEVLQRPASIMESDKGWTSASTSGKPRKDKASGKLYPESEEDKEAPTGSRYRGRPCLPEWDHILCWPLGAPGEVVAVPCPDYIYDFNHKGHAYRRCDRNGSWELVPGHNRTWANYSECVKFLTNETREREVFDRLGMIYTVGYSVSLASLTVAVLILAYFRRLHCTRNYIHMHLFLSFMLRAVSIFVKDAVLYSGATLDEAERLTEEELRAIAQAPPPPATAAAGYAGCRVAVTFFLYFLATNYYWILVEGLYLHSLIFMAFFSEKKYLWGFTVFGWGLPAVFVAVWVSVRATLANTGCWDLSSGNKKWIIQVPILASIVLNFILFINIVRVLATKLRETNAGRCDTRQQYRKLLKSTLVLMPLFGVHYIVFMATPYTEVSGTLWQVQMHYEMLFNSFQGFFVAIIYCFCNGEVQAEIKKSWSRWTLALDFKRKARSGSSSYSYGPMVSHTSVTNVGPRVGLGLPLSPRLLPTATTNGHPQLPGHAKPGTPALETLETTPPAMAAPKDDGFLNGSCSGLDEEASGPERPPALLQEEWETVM
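HEK-293-derived GP2 cells expressing PTHR1 and a GloSensor cAMP reporter, 3,000/well, plated overnight, given luciferin plus IBMX (each 0.5 mM as added) for 1 h at 37 °C, then compound for 1 h at 37 °C. Luminescence was read after 15 min at room temperature.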
GLP1R cytotox – qHTS of GLP-1 Receptor Inverse Agonists: Cytotox Screen | 0.13% of 410,000 active | Potency, µM (top dose mostly 38.3 µM), without a hit: top-dose activity change, negative = inhibition, actives largely listed as inhibitors | HEK293 cAMP-luciferase reporter cells, luminescence, 24 h;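 further: loss of luciferase light is scored as toxicity; on the % scale 0 is the no-effect control and ±100 the full control effect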
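Cells in DMEM/10% Nu serum/1% pen-strep, 1536-well format. Pre-incubated 12 h, dosed with 23 nL compound, incubated a further 24 h. Luciferase detection, 12 min at room temp, luminescence.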
GLP1R ag – qHTS of GLP-1 Receptor Agonists; Glucagon-like peptide 1 receptor (Homo sapiens), P43220; HEK293 GLP-1R CRE-luciferase, luminescence, 4-6 h; cells express a hypersensitive GLP-1R form; Potency, µM (doses to about 45.6 µM), for the others: top-dose activation, usual class: activators; 0.007% of 380,000 active; AID 624172, 2012; further: % of control where 0% means no effect
The depositor's hits bear a star; i = inactive; ? = inconclusive; . = no result shown; ! = not confirmed by another sample; [ ] = remark or other dose. A selection: hits, their analogues and other compounds. The true share with any hit is near 1.7%. The call rests on the fitted dose curve; in most records, active means well fitted curve in the direction sought with a large enough effect; inconclusive means small, poorly fitted or top-dose-only effect, or another doubt; inactive means no such curve, though single readings can be large; an effect the other way counts as inactive or inconclusive. Potency means the concentration at half of the fitted maximal effect.

SMILES | RGS4 inhibitor | GLP1R inv ag | PTHR1 ag | GLP1R cytotox | GLP1R ag
CCc1ccc(C(=O)c2cn(CC(=O)Nc3cc(OC)ccc3OC)c3ccc(Cl)cc3c2=O)cc1 | -8% | 6% | -3% | 7% | 0%
O=S(=O)(c1ccc2c(c1)CCCC2)N1CCN(c2nc(-c3ccccc3)nc3ccccc23)CC1 | 3% | . | . | . | .
O=C(Cn1ncc(Cl)c(Cl)c1=O)c1ccc(Cl)cc1 | -42% | -82% | -18% | 10µM* | -17%
Cc1ccc(S(=O)(=O)Nc2cccc(C(=O)NCC3(N4CCCCC4)CCCCC3)c2)cc1F | 1% | 11µM* | i | -27% | 14%
COC(=O)[C@]12CCC(C)(C)C[C@@H]1[C@@H]1C(=O)C=C3[C@@]4(C)C=C(C#N)C(=O)C(C)(C)[C@@H]4CC[C@@]3(C)[C@]1(C)CC2 | . | . | . | . | 5%
COC(=O)[C@@]12C[C@@H](CC(=O)NCC34CC5CC(CC(C5)C3)C4)C(=O)N(Cc3ccco3)C1=CCC(C)(C)C2 | . | 10µM* | i | -8% | .
COc1ccc(C2=C(CN(C)C)C(c3ccccc3)c3ccccc3O2)cc1 (stereo not given) | 19% | ? | -17%[57.5 µM] | ? | -6%
O=C1/C(=C\c2ccc(O)cc2)SC(=S)N1Cc1ccccc1 | -2% | 11µM* | -18% | 7% | -2%
CSCCC(NC(=O)c1ccccc1)C(=O)N1CCN(C(=O)c2ccccc2)CC1 (stereo not given) | -14% | 11% | i | 0% | -2%
O=C(NCC1CCN(Cc2cccc(Cl)c2)CC1)Nc1ccccc1Cl | 5% | 10µM* | i | -8% | 10%
COc1ccc(S(=O)(=O)N(C)C)cc1NCC(=O)Nc1ccc(Br)c(C)c1 | -17% | 11µM* | -92% | -7% | 9%
OCc1ccc(-c2nn(Cc3ccccc3)c3ccccc23)o1 | 24µM*! | ? | -8% | -26% | -1%
Cc1cc(CNC(=O)c2cc(COc3ccc(F)c(F)c3)on2)nn1C | 17% | -16% | -29% | -4% | 1%
O=C(OCC(=O)N(CCc1ccccc1)Cc1ccccc1)c1ccccc1O | -24% | 10µM* | i | 16% | -14%
COc1cc2ccccc2cc1C(=O)N1CCc2ccccc21 | -15% | 7.9µM* | -27% | ? | 2%
CCOCCCN1C(=O)c2ccccc2CC1(C)C(=O)NC1CCCCC1 (stereo not given) | 26% | 1% | -18% | 2% | .
CCCCCCNC(=O)O[C@H]1C[C@@H]2C(=O)N(c3ccccc3)C(=O)[C@@H]2[C@@H]2CN(S(=O)(=O)c3ccc(C)cc3)C[C@]12O | . | 11% | -21% | 3% | -5%
Cc1cccc(C)c1OCC(=O)Nc1oc(-c2ccccc2)c(-c2ccccc2)c1C#N | -9% | 10µM* | -34% | ? | -17%
CCOc1ccc(CCNC(=O)c2c3c(nc4ccccc24)C(=O)N(C2CCCCC2)C3)cc1 | -2% | -17% | 1% | -2% | .
COC(=O)c1[nH]c2cc(OC)ccc2c1NC(=O)CCN1CCN(c2ccccc2)CC1 | -33% | -6% | i | 4% | 21%
O=S(=O)(c1ccc2c(Cl)cccc2c1)N1CCN(c2nc(-c3cccs3)nc3ccccc23)CC1 | 29% | . | . | . | .
O=S(=O)(NCCc1nnc2ccc(SCc3ccc(C(F)(F)F)cc3)nn12)c1ccccc1 | 2% | -27% | i | 1% | .
CCc1ccc(NC(=O)c2ccc3c(c2)c(C)c(C)n3Cc2ccccc2)cc1 | -6% | ? | i | -18% | .
C=CC[C@@H](CC(=O)N(CCO)Cc1ccccc1)C(=O)N[C@H](COC(=O)[C@@H](CC=C)Cc1ccc(F)cc1)C(C)(C)C | -15% | ? | -18% | ? | 1%
CCc1sc(C(=O)Nc2ccc(NC(C)=O)cc2)cc1C | -23% | 0% | i | 1% | 4%
SMILES | RGS4 inhibitor | GLP1R inv ag | PTHR1 ag | GLP1R cytotox | GLP1R ag
COc1cc(OC)cc(C(=O)Nc2ccc(S(=O)(=O)N3CCCCC3c3cccnc3)cc2)c1 (stereo not given) | -21% | 7.1µM* | -36% | ? | .
Cc1cccc(NNC(=O)C(=O)NNc2cccc(C)c2)c1 | -15% | ? | i | -16% | -4%
Cn1cc(CN2CCC(CO)CC2)c(-c2ccc(Oc3ccccc3)cc2)n1 | -36% | 10µM* | i | -14% | 3%
CCN1CCN(c2cc(C)c3cc(NC(=S)NCCCN4CCc5ccccc5C4)ccc3n2)CC1 | -32% | ? | i | ? | 18%
CCc1ccc(-n2nc(C)c3c(C(=O)Nc4ccc(Cl)cc4)cc(C)nc32)cc1 | 13% | -13% | -23% | 4% | .
O=C1C(Cl)=C(NCCN2CCCCC2)C(=O)c2ccccc21 | 8% | 11µM* | -82% | ? | -7%
OC1CCCN(Cc2nc(Cc3ccccc3Cl)no2)C1 (stereo not given) | 19% | 12% | 19% | 0% | -2%
CCN1CCSc2ccc(C(=O)NCc3ccccc3Br)cc21 | -19% | 10µM* | -32% | 7% | 1%
C/C(=N\NC(=S)Nc1ccccc1C)c1ccc(O)cc1 | 10% | 10µM* | -3% | ? | 5%
c1ccc(COc2ncnc3c2ncn3CCCNCC(c2ccccc2)c2ccccc2)cc1 | . | ? | -27% | 11µM* | -8%
Cc1ccc([N+](=O)[O-])cc1N(CC(=O)Nc1ccc(S(=O)(=O)Nc2cccc(C(F)(F)F)c2)cc1)S(C)(=O)=O | -7% | 1µM* | -48% | ? | -20%
Cc1nnc(N/N=C/c2ccccc2F)n1N | -13% | 20% | i | -15% | 5%
Cc1cc(C)c(CN2CCN(C(=O)Cn3cnc4c(NCc5ccccc5)ncnc43)CC2)c(C)c1 | -10% | 8.9µM* | -28% | -3% | 1%
CCOc1ccc(C(=O)Nc2nnc(SCc3cc(=O)n4ccccc4n3)s2)cc1 | 5% | 8% | i | -2% | .
CCOC(=O)C1CCCN(C(=O)c2ccccc2OC(F)(F)F)CC1 (stereo not given) | . | 11% | i | 2% | 8%
COc1ccc([C@@H]2CC=C(C(=O)O)[C@H](c3ccc(Br)cc3)N2S(=O)(=O)c2ccccc2C)cc1 | -2% | ? | -23% | -7% | 1%
c1ccc2nc(-c3nc4ccccc4[nH]3)ccc2c1 | -8% | 10µM* | -23%[57.5 µM] | -2% | -22%

Screens as filed in PubChem.
